Results taken from PubChem BioAssay AID1159580 (chemical genetic matrix, 2015).
Screen size: about 5,500 compounds; about 2,000 (36%) were called active. Not shown: some 18% with an inconclusive outcome. No stated cut-off is given here; in the data, active means normalized growth mostly below about 0.91 (no sharp cut-off); inconclusive means no clear call, values can overlap the other calls; inactive means mostly above about 0.92. Some of the results follow.

Test: chemical genetic growth profiling, strain panel (AID 1159580);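 further: tested at 20 µM; growth read once vehicle control cultures reached saturation at 30 °C; 1 = growth at the plate median or of vehicle wells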
Details: S. cerevisiae deletion strains, growth OD

Measured: normalized growth

COc1cc(OC)c2c(=O)c(-c3ccccc3)c(C)oc2c1OC
inactive: locus YAL013W, strain DEP1, stronger effect = lower value 1.01 | locus YAL021C, strain ccr4, stronger effect = lower value 0.984 | locus YAL026C, strain drs2, stronger effect = lower value 0.986 | locus YAL030W, strain snc1, stronger effect = lower value 0.976 | locus YBL061C, strain skt5, stronger effect = lower value 0.975 | locus YBR009C, strain hhf1, stronger effect = lower value 0.953 | locus YBR021W, strain FUR4, stronger effect = lower value 1 | locus YBR023C, strain chs3, stronger effect = lower value 0.987 | locus YBR171W, strain sec66, stronger effect = lower value 0.984 | locus YBR229C, strain ROT2, stronger effect = lower value 1 | locus YBR231C, strain swc5, stronger effect = lower value 0.993 | locus YBR279W, strain paf1, stronger effect = lower value 0.986 | locus YCL011C, strain gbp2, stronger effect = lower value 0.973 | locus YCL016C, strain dcc1, stronger effect = lower value 0.987 | locus YCL029C, strain bik1, stronger effect = lower value 1 | locus YCL061C, strain MRC1, stronger effect = lower value 0.988 | locus YCL069W, strain vba3, stronger effect = lower value 0.974 | locus YCR088W, strain abp1, stronger effect = lower value 0.988 | locus YDL005C, strain med2, stronger effect = lower value 0.973 | locus YDL035C, strain GPR1, stronger effect = lower value 1.02 | locus YDL040C, strain nat1, stronger effect = lower value 0.985 | locus YDL074C, strain BRE1, stronger effect = lower value 1.02 | locus YDL101C, strain DUN1, stronger effect = lower value 1.01 | locus YDL134C, strain PPH21, stronger effect = lower value 1 | locus YDL185W, strain tfp1, stronger effect = lower value 1 | locus YDL192W, strain arf1, stronger effect = lower value 0.995 | locus YDR001C, strain nth1, stronger effect = lower value 0.987 | locus YDR069C, strain doa4, stronger effect = lower value 0.966 | locus YDR101C, strain arx1, stronger effect = lower value 0.984 | locus YDR137W, strain rgp1, stronger effect = lower value 0.955 | locus YDR150W, strain NUM1, stronger effect = lower value 1.02 | locus YDR159W, strain sac3, stronger effect = lower value 0.973 | locus YDR162C, strain NBP2, stronger effect = lower value 1.02 | locus YDR195W, strain ref2 0.921 | locus YDR297W, strain sur2, stronger effect = lower value 0.988 | locus YDR318W, strain mcm21, stronger effect = lower value 0.995 | locus YDR334W, strain swr1, stronger effect = lower value 0.981 | locus YDR335W, strain msn5, stronger effect = lower value 0.997 | locus YDR388W, stronger effect = lower value 0.988 | locus YDR392W, strain spt3, stronger effect = lower value 0.925 | locus YDR502C, strain sam2, stronger effect = lower value 0.997 | locus YEL003W, strain gim4, stronger effect = lower value 0.987 | locus YEL037C, strain rad23, stronger effect = lower value 0.981 | locus YEL061C, strain CIN8 (second series), stronger effect = lower value 0.967 | locus YEL061C, strain CIN8, stronger effect = lower value 1.01 | locus YER015W, strain faa2, stronger effect = lower value 0.981 | locus YER016W, strain bim1, stronger effect = lower value 0.986 | locus YER110C, stronger effect = lower value 0.994 | locus YER111C, strain swi4, stronger effect = lower value 0.971 | locus YER155C, strain BEM2 (second series), stronger effect = lower value 0.978 | locus YER155C, strain BEM2, stronger effect = lower value 1.01 | locus YER167W, strain BCK2, stronger effect = lower value 1 | locus YFR010W, strain ubp6, stronger effect = lower value 0.98 | locus YGL078C, strain dbp3, stronger effect = lower value 0.998 | locus YGL086W, strain mad1, stronger effect = lower value 1 | locus YGL167C, strain pmr1, stronger effect = lower value 0.97 | locus YGL173C, strain kem1, stronger effect = lower value 0.99 | locus YGL227W, strain vid30, stronger effect = lower value 0.961 | locus YGL240W, strain doc1, stronger effect = lower value 0.977 | locus YGL248W, strain PDE1, stronger effect = lower value 1 | locus YGL253W, strain hxk2, stronger effect = lower value 0.994 | locus YGR078C, strain PAC10, stronger effect = lower value 1.01 | locus YGR135W, strain pre9, stronger effect = lower value 0.993 | locus YGR229C, strain SMI1, stronger effect = lower value 1.03 | locus YGR252W, strain gcn5, stronger effect = lower value 0.943 | locus YHR013C, strain ard1, stronger effect = lower value 0.94 | locus YHR027C, strain rpn1, stronger effect = lower value 0.987 | locus YHR030C, strain SLT2, stronger effect = lower value 1.01 | locus YHR079C, strain IRE1 (second series), stronger effect = lower value 0.989 | locus YHR094C, strain hxt1, stronger effect = lower value 0.993 | locus YHR129C, strain ARP1, stronger effect = lower value 1 | locus YHR142W, strain chs7, stronger effect = lower value 1.01 | locus YHR200W, strain rpn10, stronger effect = lower value 0.997 | locus YIL066C, strain RNR3, stronger effect = lower value 1.01 | locus YIL073C, strain SPO22, stronger effect = lower value 0.999 | locus YIL125W, strain kgd1, stronger effect = lower value 0.997 | locus YIR030C, strain dcg1, stronger effect = lower value 1 | locus YJL092W, strain hpr5, stronger effect = lower value 0.987 | locus YJL095W, strain BCK1, stronger effect = lower value 1.01 | locus YJL115W, strain asf1, stronger effect = lower value 1 | locus YJL129C, strain trk1, stronger effect = lower value 0.946 | locus YJL134W, strain LCB3, stronger effect = lower value 1.01 | locus YJL154C, strain vps35, stronger effect = lower value 0.985 | locus YJL164C, strain tpk1, stronger effect = lower value 1 | locus YJL166W, strain qcr8, stronger effect = lower value 0.98 | locus YJL168C, strain set2, stronger effect = lower value 0.997 | locus YJL187C, strain SWE1 (second series), stronger effect = lower value 1.01 | locus YJL187C, strain SWE1, stronger effect = lower value 0.987
